Our source for the Potency values is PubChem BioAssay (Tox21).

The nature of experiment [1]: Nuclear factor erythroid 2-related factor 2/antioxidant responsive element (Nrf2/ARE) small molecule agonists: qHTS cell viability counter screen in human keratinocytes (AID 1919968; active = well fitted cell-killing curve with a large enough effect in the repeat runs; also: nearly all actives have a fitted effect of over 55% in size; also: potency is read from the fitted curve at half-maximal effect). Put shortly: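 Seed 1,500 KeratinoSens cells per well, then incubate 5 h at 37 C/5% CO2. Add compounds in DMSO and incubate 23 h. Add CellTiter-Fluor, wait 1 h and read fluorescence.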

The target of experiment [2] is Gonadotropin-releasing hormone receptor (Homo sapiens) (UniProt P30968). The experiment can be described thus: Human gonadotropin-releasing hormone receptor (GnRHR) small molecule agonists, calcium flux assay in GnRHR-HEK293 cells (AID 1920063). Also: nearly all actives have a fitted effect of over 35% in size. Also: potency is read from the fitted curve at half-maximal effect. The method in brief:
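Cells: HEK293 stably expressing human GnRHR. Steps: overnight (18 h) culture, 1 h calcium dye loading at 37 C, compound addition, kinetic fluorescence read at 480/540 nm. Each compound tested at 15 concentrations in triplicate.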

A short description of experiment [3]: G protein-coupled receptor (GPCR) small molecule agonists, calcium flux assay: HEK293 wild type cell line counter screen (AID 1920065). The method in brief: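 Counter-screen of the Tox21 10K library for non-specific calcium release: dye-loaded cells received compounds in DMSO and were monitored by kinetic fluorescence (480/540 nm, 3 min). Fifteen concentrations, run in triplicate.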

Experiment [4] in a line: p53 small molecule agonists, cell-based qHTS assay with human liver microsomes (AID 1963577).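 Also: p53 response element beta-lactamase reporter cells with liver microsomes plus NADPH.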 Put shortly:
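In this qHTS, p53 response-element beta-lactamase cells receive test compound together with a microsome/NADPH activating system (0.5 mg/mL final each) and are incubated 16 h at 37 C before LiveBLAzer fluorescence detection.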

A short description of experiment [5]: p53 small molecule agonists, cell-based qHTS assay with rat liver microsomes (AID 1963578). The method in brief:
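Agonist mode in p53RE-bla reporter cells, with compounds co-incubated 16 h at 37 C alongside 0.5 mg/mL rat liver microsomes and 0.5 mg/mL NADPH (final), followed by a 2 h LiveBLAzer detection step.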

The nature of experiment [6]: p53 small molecule agonists, cell-based qHTS assay with human liver microsomes: qHTS cell viability counter screen (AID 1963579). Also: nearly all actives have a fitted effect of over 45% in size. Put shortly:
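Metabolically activated exposure: compounds, human liver microsomes and NADPH (0.5 mg/mL final apiece) were added to p53RE-bla cells seeded 5 h earlier, left 16 h at 37 C, and then assessed for viability by CellTiter-Glo luminescence.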

Experiment [7] can be described thus: p53 small molecule agonists, cell-based qHTS assay with rat liver microsomes: qHTS cell viability counter screen (AID 1963580). Also: nearly all actives have a fitted effect of over 45% in size. Also: potency is read from the fitted curve at half-maximal effect. The method in brief:
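Viability is assessed in parallel with the p53 reporter read: HCT-116 p53RE-bla cells receive compounds plus rat microsomes and NADPH (0.5 mg/mL final apiece), incubate 16 h at 37 C, and then CellTiter-Glo luminescence is recorded.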

The nature of experiment [8]: p53 small molecule agonists, cell-based qHTS assay: qHTS cell viability counter screen (AID 1963581). Also: nearly all actives have a fitted effect of over 45% in size. Also: potency is read from the fitted curve at half-maximal effect. The method in brief: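 Cells: HCT-116 with p53 response element-driven beta-lactamase. Treatment: 16 h, 37 C, compounds in DMSO. Read: CellTiter-Glo luminescence after 30 min RT.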
The nature of experiment [9]: p53 small molecule agonists, cell-based qHTS assay (AID 1963582; active = well fitted activation curve with a large enough effect in the signal ratio in the repeat runs, not every such curve was filed as active; the % refers to the signal ratio). Put shortly: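 Quantitative HTS in p53RE-bla cells: after a 5 h settling period, compounds delivered in DMSO were left on cells for 16 h at 37 C, and reporter induction was measured as fluorescence following 2 h substrate loading.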
Experiment [10] deals with 5-hydroxytryptamine receptor 2A (Homo sapiens) (UniProt P28223). The experiment can be described thus: 5-hydroxytryptamine receptor 2A (HTR2A) small molecule antagonists, cell-based qHTS assay (AID 1963586). Also: nearly all actives have a fitted effect of over 45% in size. Also: potency is read from the fitted curve at half-maximal effect. The method in brief: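 Antagonist-mode intracellular calcium assay: DOI (4 nM) added after 5 min compound pre-incubation at room temperature to dye-loaded HTR2A-CHO cells. Fluorescence followed for 3 min, sampled every second.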

Experiment [11] shares this target. The experiment can be described thus: 5-hydroxytryptamine receptor 2A (HTR2A) small molecule agonists, cell-based qHTS assay (AID 1963587). Also: nearly all actives have a fitted effect of over 30% in size. Also: potency is read from the fitted curve at half-maximal effect. Put shortly:
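CHO cells stably expressing human HTR2A, plated 18 h, loaded with calcium dye 1 h at 37 C. Agonist mode: compounds added and intracellular calcium fluorescence recorded kinetically for 2 min at 1 sec intervals.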

In experiment [12] the target is Muscarinic acetylcholine receptor M1 (Homo sapiens) (UniProt P11229). The experiment can be described thus: Cholinergic receptor muscarinic 1 (CHRM1) small molecule antagonists, cell-based qHTS assay (AID 1963588). Also: nearly all actives have a fitted effect of over 40% in size. Also: potency is read from the fitted curve at half-maximal effect. Put shortly:
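CHRM1-CHO calcium-flux assay, antagonist mode. Cells were seeded 18 h, dye-loaded 1 h at 37 C and given compound for 5 min at RT, then acetylcholine was added at 50nM. FDSS fluorescence was read 3 min; 15 concentrations, three runs.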

For experiment [13] the target is unchanged. The experiment can be described thus: Cholinergic receptor muscarinic 1 (CHRM1) small molecule agonists, cell-based qHTS assay (AID 1963589). Also: nearly all actives have a fitted effect of over 35% in size. Put shortly: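 Agonist-mode qHTS in CHO cells stably carrying human muscarinic M1. Intracellular calcium is tracked by fluorescence every second after compound transfer; each compound runs at 15 concentrations in three independent runs.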

Experiment [14] can be described thus: cAMP Responsive Elements (CRE) small molecule agonists, cell-based qHTS assay (AID 1963590). Put shortly: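 Agonist mode qHTS in CRE-bla HEK 293T cells: compounds dosed from DMSO for 3 h at 37 C/5% CO2, followed by LiveBLAzer B/G FRET substrate for 2 h at room temperature.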
Experiment [15] deals with D(2) dopamine receptor (Homo sapiens) (UniProt P14416). The experiment can be described thus: Dopamine D2 receptor (DRD2) small molecule agonists, cell-based qHTS assay (AID 1963594). Also: nearly all actives have a fitted effect of over 35% in size. Also: potency is read from the fitted curve at half-maximal effect. The method in brief:
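HEK293 cells stably expressing human DRD2, pre-treated with PDE inhibitor Ro20-1724 (0.1 mM final) and compound 10 min at room temperature, then stimulated with NKH477 (200nM […]) for 30 min. cAMP read by HTRF (665/620 nm).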

Experiment [16] shares this target. The experiment can be described thus: Dopamine D2 receptor (DRD2) small molecule antagonists, cell-based qHTS assay (AID 1963595; active = well fitted inhibition curve with a large enough effect in the signal ratio in the repeat runs, with a control signal flat; the % refers to the signal ratio; also: potency is read from the fitted curve at half-maximal effect). Put shortly: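 Stable D2 receptor HEK293 line, 24 h after seeding. Compound preincubated 10 min, then quinpirole (12 nM) with forskolin analogue NKH477 (200 nM), 30 min, room temperature. Detection by time-resolved FRET of cAMP.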

In experiment [17] the target is Beta-2 adrenergic receptor (Homo sapiens) (UniProt P07550). The experiment can be described thus: Adrenergic beta2 receptor (ADRB2) small molecule antagonists, cell-based qHTS assay (AID 1963592). Also: series mostly up to about 92 µM; nearly all actives have a fitted effect of over 50% in size. The method in brief: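 Cells (CHO, stable ADRB2 overexpression) incubated 18-20hr at 37C; compounds added from DMSO; agonist mix (1nM isoproterenol, 100uM IBMX, 25uM Ro-20-1724) added; 0.5hr RT; d2-cAMP and anti-cAMP-cryptate added; 1hr RT; 665/615 nm read.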

The nature of experiment [18]: cAMP Responsive Elements (CRE) small molecule antagonists, cell-based qHTS assay (AID 1963591; active = well fitted inhibition curve with a large enough effect in the signal ratio in the repeat runs, not every such curve was filed as active; the % refers to the signal ratio). The method in brief:
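Antagonist mode: test compounds are co-incubated with the adenylyl cyclase activator NKH477 (0.25 uM final) on CRE-bla HEK293T cells for 3 h at 37 °C, followed by LiveBLAzer substrate loading.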

For experiment [19], the target named is Beta-2 adrenergic receptor (Homo sapiens) (UniProt P07550). The experiment can be described thus: Adrenergic beta2 receptor (ADRB2) small molecule agonists, cell-based qHTS assay (AID 1963593).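 Also: CHO cells stably overexpressing human ADRB2.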 The method in brief: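 CHO cells stably over-expressing ADRB2 were plated overnight at 37C, then dosed with compounds plus a stimulation mix containing 100uM IBMX and 25uM Ro-20-1724 for 0.5hr at room temperature. cAMP was measured by HTRF competition, 1hr.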

A number with no mark means an inactive call. Inconclusive results are not listed. Calls of active or inactive are those of the source. Unless noted, calls follow the shape of the full dose curve.

Muscarinic acetylcholine receptor M1 (Homo sapiens), sequence (P11229 whole entry, looked up): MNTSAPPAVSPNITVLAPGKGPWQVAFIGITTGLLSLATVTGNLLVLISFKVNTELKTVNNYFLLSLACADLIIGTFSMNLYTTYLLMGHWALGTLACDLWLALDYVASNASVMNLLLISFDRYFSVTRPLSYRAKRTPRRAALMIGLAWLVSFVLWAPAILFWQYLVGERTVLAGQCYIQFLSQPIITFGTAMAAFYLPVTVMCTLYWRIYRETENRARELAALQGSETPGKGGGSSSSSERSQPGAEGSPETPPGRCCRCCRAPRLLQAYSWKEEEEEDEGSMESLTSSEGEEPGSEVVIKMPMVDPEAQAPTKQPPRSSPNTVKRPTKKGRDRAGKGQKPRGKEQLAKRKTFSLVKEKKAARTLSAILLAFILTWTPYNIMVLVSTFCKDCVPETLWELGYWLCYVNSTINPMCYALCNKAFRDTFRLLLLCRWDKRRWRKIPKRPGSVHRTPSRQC
D(2) dopamine receptor (Homo sapiens), sequence (P14416 whole entry, looked up): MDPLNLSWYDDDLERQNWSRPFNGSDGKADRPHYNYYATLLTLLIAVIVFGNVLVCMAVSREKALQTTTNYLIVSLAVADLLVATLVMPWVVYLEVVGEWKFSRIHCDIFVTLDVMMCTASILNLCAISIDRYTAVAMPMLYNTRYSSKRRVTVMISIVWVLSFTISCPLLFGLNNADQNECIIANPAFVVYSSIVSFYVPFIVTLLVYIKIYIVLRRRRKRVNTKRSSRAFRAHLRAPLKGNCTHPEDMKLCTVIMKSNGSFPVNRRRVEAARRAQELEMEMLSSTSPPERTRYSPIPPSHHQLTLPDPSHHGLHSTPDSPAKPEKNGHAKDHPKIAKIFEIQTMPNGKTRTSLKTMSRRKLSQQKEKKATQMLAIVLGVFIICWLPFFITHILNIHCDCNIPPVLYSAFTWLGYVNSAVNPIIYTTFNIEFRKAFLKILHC
Gonadotropin-releasing hormone receptor (Homo sapiens), sequence (P30968 whole entry, looked up): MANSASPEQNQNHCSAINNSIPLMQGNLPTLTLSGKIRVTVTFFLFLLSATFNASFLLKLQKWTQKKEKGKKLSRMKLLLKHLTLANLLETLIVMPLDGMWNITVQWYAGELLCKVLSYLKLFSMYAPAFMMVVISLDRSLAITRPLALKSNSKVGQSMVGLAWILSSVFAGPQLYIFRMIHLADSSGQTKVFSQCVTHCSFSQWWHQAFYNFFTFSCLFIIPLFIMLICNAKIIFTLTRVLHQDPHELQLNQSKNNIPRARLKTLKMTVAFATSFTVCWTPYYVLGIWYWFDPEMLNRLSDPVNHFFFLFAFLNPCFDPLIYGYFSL
5-hydroxytryptamine receptor 2A (Homo sapiens), sequence (P28223 whole entry, looked up): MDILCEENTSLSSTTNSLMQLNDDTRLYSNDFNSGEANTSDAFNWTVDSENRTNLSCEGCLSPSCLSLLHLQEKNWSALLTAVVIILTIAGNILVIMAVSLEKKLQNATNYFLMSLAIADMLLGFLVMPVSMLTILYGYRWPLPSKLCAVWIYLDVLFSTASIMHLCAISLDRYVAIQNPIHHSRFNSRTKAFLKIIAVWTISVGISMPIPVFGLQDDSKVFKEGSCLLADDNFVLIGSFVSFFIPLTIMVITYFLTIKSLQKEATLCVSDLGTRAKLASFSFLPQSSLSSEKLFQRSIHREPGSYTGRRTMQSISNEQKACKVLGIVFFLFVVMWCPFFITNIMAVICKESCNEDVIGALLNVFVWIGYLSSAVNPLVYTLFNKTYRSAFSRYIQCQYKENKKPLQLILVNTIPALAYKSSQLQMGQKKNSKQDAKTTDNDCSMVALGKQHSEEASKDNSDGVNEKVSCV
Beta-2 adrenergic receptor (Homo sapiens), sequence (P07550 whole entry, looked up): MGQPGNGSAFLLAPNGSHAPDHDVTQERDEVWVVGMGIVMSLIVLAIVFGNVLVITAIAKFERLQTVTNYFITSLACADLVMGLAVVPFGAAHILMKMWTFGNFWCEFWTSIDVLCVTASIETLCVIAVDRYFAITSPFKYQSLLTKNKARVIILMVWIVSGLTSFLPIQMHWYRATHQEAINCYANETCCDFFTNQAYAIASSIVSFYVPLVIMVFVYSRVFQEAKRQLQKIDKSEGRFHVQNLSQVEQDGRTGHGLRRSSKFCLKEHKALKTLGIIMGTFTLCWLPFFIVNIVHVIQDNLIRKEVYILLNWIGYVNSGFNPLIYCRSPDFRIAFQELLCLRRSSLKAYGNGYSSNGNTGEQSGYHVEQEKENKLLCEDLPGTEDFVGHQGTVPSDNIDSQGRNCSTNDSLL

Consider `O=[N+]([O-])c1ccccc1CCl`, for which the Potency entry in experiment [1], in experiment [2], in experiment [3], in [4], in experiment [5] and in experiment [6] was “inactive” throughout. Besides, the Potency result in experiment [7], in experiment [8], in [9], in experiment [10], in [11] and in experiment [12] was “inactive” each time. Further, the Potency entry in experiment [13], in experiment [14], in [15] and in [16] was “inactive” throughout.

With `CC(=O)[O-].CC(=O)[O-].[Hg+2]`, the Potency was 3.06 µM (active) in experiment [1]; 38.9 µM (active) in experiment [2]; 16.2 µM (active) in experiment [7]; 7.25 µM (active) in experiment [8]; 49 µM (active) in experiment [11]; 21.1 µM (active) in experiment [12]. The Potency was 14.2 µM (active) in experiment [15] and 5.45 µM (active) in experiment [16]. In addition, the Potency result in experiment [3] and in experiment [10] was “inactive” in each case.

As for `c1ccc(C2CC2)c(OCC2=NCCN2)c1`, the Potency entry in experiment [1], in [3], in experiment [4], in experiment [5], in experiment [6] and in [7] was “inactive” each time. Also, the Potency result in experiment [8], in [9], in experiment [10], in experiment [12], in [13] and in [17] was “inactive” each time. Also, in [15], the Potency entry is “inactive”. For the same compound, the Potency in [16] is 8.41 µM (active).

As to `COP(=S)(NC(C)C)Oc1ccc(C)cc1[N+](=O)[O-]` (centres undefined), the Potency result in experiment [1], in [2], in [3], in [6], in [7] and in experiment [8] was “inactive” each time. The Potency result in [10], in experiment [11], in [12], in experiment [13], in [18] and in experiment [15] was “inactive” throughout.

For the compound `COP(=S)(OC)Oc1cc(Cl)c(I)cc1Cl`, the Potency entry in experiment [1], in experiment [2], in experiment [3], in experiment [6], in experiment [7] and in experiment [10] was “inactive” each time. Further, the Potency entry in experiment [11], in experiment [12], in experiment [14], in experiment [18], in experiment [17] and in [19] was “inactive” throughout. The Potency entry in experiment [15] and in experiment [16] was “inactive” in each case.

Take `Clc1ccccc1-c1ccccc1Cl`: the Potency in [1] was 55.3 µM (active); in experiment [10], 47.9 µM (active). For the same compound, the Potency result in experiment [2], in [3], in experiment [4], in [5], in experiment [6] and in experiment [7] was “inactive” throughout. The Potency result in experiment [8], in experiment [9], in [11], in [12], in [13] and in experiment [14] was “inactive” throughout. The Potency result in experiment [18], in experiment [17], in experiment [15] and in experiment [16] was “inactive” each time.
